Screening data as filed in PubChem BioAssay.
In the library only some 10% were active in any assay of this set; here they are far more common.
G9a block = G9a (human) methyltransferase inhibition. AID 504332. G9a H3K9 monomethylation, AlphaScreen, 2 h. Potency, µM (highest dose often 102 µM), hits mostly inhibitors. Q96KQ7. hit rate 8.8% among 350,000; also: nearly all actives have a fitted effect of over 75% in size
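Using a bead-based AlphaScreen, monomethylated H3K9 product from 2 h room-temperature reactions (G9a 20 nM, peptide 500 nM, SAM 20 uM) was detected with 0.5 ug/mL rabbit anti-H3K9me1 antibody.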
JMJD2A Tudor inh = blocks the human JMJD2A Tudor domain. O75164. hit rate 4.4% among 390,000. Potency, µM (highest dose often 114 µM), actives largely listed as inhibitors. AlphaScreen JMJD2A-Tudor / H3K4me3 peptide binding; also: nearly all actives have a fitted effect of over 50% in size
BAZ2B block = inhibitors of human BAZ2B bromodomain; AlphaScreen BAZ2B-H3K14Ac peptide displacement; Potency, µM (series often up to 114 µM), most hits filed as inhibitors; hit rate 4.4% among 360,000; AID 504333; also: nearly all actives have a fitted effect of over 60% in size
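AlphaScreen luminescence quantifies BAZ2B engagement of H3K14Ac peptide; the protein and biotinylated peptide are both at 50 nM final, buffer PBS pH 7.4 with 0.01% Tween-20, all steps at room temperature.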
HP1b chromo inh = HP1-beta chromodomain-methylated histone interaction inhibition | P83916 | AlphaScreen HP1-beta / biotin-H3K9me3 peptide binding | Potency, µM (top dose mostly 114 µM), hits mostly inhibitors | hit rate 0.56% among 390,000; also: nearly all actives have a fitted effect of over 70% in size
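HP1-beta protein (50 nM final) preincubated 30 min at room temperature with biotinylated H3(1-18)K9me3 peptide (50 nM) in PBS pH 7.4, 0.01% Tween-20, then compound added for 30 min. AlphaScreen streptavidin donor/nickel chelate acceptor beads (10 ug/mL final), 30 min dark, luminescence read.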
GLS inhibitor = glutaminase GLS (human) inhibition | O94925 | GLS enzymatic activity, qHTS titration | Potency, µM (top dose mostly 45.5 µM), usual class: inhibitors | hit rate 0.21% among 410,000
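Read-out is an Amplex red fluorescence increase coupled through glutamate oxidase and HRP, measured before and after 30 min room-temperature incubation. hKGA is in 45 mM KH2PO4 (pH 8.2) with 0.02% Tween-20; glutamine added as 1mM solution.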
Numbers stand for hits; i = inactive; ? = inconclusive; nt = no result shown; ! = not confirmed by another sample; [ ] = dose if it differs, or a comment. Calls follow the shape of the dose curve; as a rule, active = well fitted curve in the direction sought with a large enough effect; inconclusive = small, poorly fitted or top-dose-only effect, or another doubt; inactive = no such curve, though single readings can be large; an effect the other way counts as inactive or inconclusive.

SMILES | G9a block | JMJD2A Tudor inh | BAZ2B block | HP1b chromo inh | GLS inhibitor
CCc1nn(CC(=O)NC(C)CCc2ccccc2)c(=O)c2cc3occc3n12 (configuration not stated) | i | 45µM | i | i | i
O=C(c1ccco1)N1N=C(c2ccc(Cl)cc2)CC1c1ccco1 (configuration not stated) | i | i | ? | i | i
O=C1CCC2CN3CCc4c([nH]c5ccccc45)C3CC2C1 (configuration not stated) | nt | nt | nt | nt | i
CCCc1nc2c(sc3nc4c(cc32)COC(C)(C)C4)c(=O)o1 | 22.4µM | i | ? | i | i
CN(C)CCN(C(=O)c1ccco1)c1nc2cc3c(cc2s1)OCCO3 | nt | i | i | i | i
COc1ccc(-c2nc(C#N)c(N3CCC(C)CC3)o2)cc1 | 14µM | ? | 5µM | i | i
Cc1c(Cl)ccc2c(C(=O)NCCN3CCCCC3)cc(-c3ccccn3)nc12 | i | i | i | i | ?
Cc1cc(C)cc(-n2cc[nH]c2=S)c1 | 0.79µM | 7.9µM | i | i | i
Cc1ccc(C2=CSC3=NCCN23)c(C)c1 | ? | ? | i | i | i
COC(=O)c1ccc(NC(=S)NC2CC(C)(C)NC(C)(C)C2)cc1 | ? | i | i | i | i
Cc1nnc(N2C(=O)C(O)=C(C(=O)c3ccco3)C2c2ccc(C(C)C)cc2)s1 (configuration not stated) | 45µM | ? | i | i | i
COC(=O)C1=C(O)/C(=C\c2ccc(CNS(=O)(=O)c3ccc(Cl)cc3)o2)N=C1C | 13µM | i | ? | i | i
O=C(CSc1nnc(-c2ccncc2)n1Cc1ccccc1)Nc1nccs1 | i[12.7 µM] | 89µM | i | i | i
COc1ccc(-n2c(COc3cccc4ccccc34)nnc2SC(C)C(=O)O)cc1 (configuration not stated) | i | i | i | i | i
COc1cc(CN2CCN(c3cccc(C)c3C)CC2)cc(Br)c1O | ? | 2µM | ? | ? | i
O=C(NC(=S)Nc1cc([N+](=O)[O-])ccc1O)c1cccnc1 | 11µM | i | i | i | i
CN(C)c1cc2c3ccccc3n(C)c2cc1N | nt | 32µM | nt | 45µM | 11µM
C#CCN(C[C@H]1[C@H](OC(=O)NCCCCCC)[C@H](OC(=O)NCCCCCC)C[C@@H](C(=O)OC)[C@H]1C(=O)OC)S(=O)(=O)c1ccc(C)cc1 | nt | nt | nt | nt | i
COc1ccc(S(=O)(=O)c2cn(Cc3ccccc3)c3cc(F)c(F)cc3c2=O)cc1 | i | i | i | i | i
COc1cc(NC(=O)N2CCC(CN3CCCC3)CC2)cc(OC)c1OC | i | i | i | i | i
Cc1ccc(Cl)cc1NC(=O)NCc1cccnc1 | nt | i | i | i | i
CCn1nc(NC(=O)c2ccco2)c2cc3ccccc3nc21 | 7.9µM | i | i | i | i
Cc1cc(C)c2nc(N(CCN(C)C)C(=O)c3ccc4ccccc4c3)sc2c1 | 40µM | 40µM | ? | i | i
FC(F)(F)c1ccccc1/C=N/n1c(COc2ccccc2)n[nH]c1=S | 20µM | ? | ? | ? | i
CN1CCc2c(sc(NC(=O)C3CCCN3S(=O)(=O)c3ccc(Cl)s3)c2C(N)=O)C1 (configuration not stated) | 45µM | i | i | i | i
SMILES | G9a block | JMJD2A Tudor inh | BAZ2B block | HP1b chromo inh | GLS inhibitor
NC(=O)c1ccc(N2CCN(S(=O)(=O)c3cccs3)CC2)c([N+](=O)[O-])c1 | nt | i | nt | i | i
O=[N+]([O-])c1cc(/C=N/O)ccc1Sc1ccccc1 | ? | 56µM | 50µM | i | i
NC(=S)Nc1cnc2ccccc2c1 | 50µM | i | i | i | i
COC(=O)c1ccc(NC(=O)CSCC(=O)OCC(=O)c2ccc(Br)cc2)cc1 | 10µM | i | i | i | i
O=C(O)CNC(=O)CCn1nnc2ccccc2c1=O | i | i[11.4 µM] | i | i | i
COc1ccccc1NC(=O)c1sc(NC(=O)c2ccco2)c(C#N)c1C | i | i | i | i | i
O=C(O)CCCCN1C(=O)/C(=C\c2ccc(OCc3ccccc3)c(OCc3ccccc3)c2)SC1=S | i | 17.8µM | 31.6µM | ? | i
O=C(CC1C(=O)NCCN1Cc1ccc(F)cc1)NCCN1CCCc2ccccc21 (configuration not stated) | nt | ? | 79.4µM | i | i
O=c1nc2cccc3c2=c(/c1=C(\O)c1ccccc1)c1ccccc1c3=O | ? | i | 89µM | i | i
COc1ccc(-c2nnc3sc(C(C)N4C(=O)c5ccccc5C4=O)nn23)cc1 (configuration not stated) | ? | 18µM | i | i | i
Cn1c(SCC(=O)Nc2nccs2)nnc1-c1ccncc1 | i[2.33 µM] | ? | i | i | i
CCCCC(=O)NC(=S)Nc1ccc(Cl)c(C(=O)O)c1 | ? | i | ? | i | i
CC(C)OP(=O)(c1ccc(N(C)C)cc1)C(Nc1ccccc1)c1ccccc1 (configuration not stated) | ? | ? | ? | i | i
CCOc1ccc(S(=O)(=O)Nc2cccc(Cl)c2)cc1 | nt | i | nt | i | i
CC(C)c1ccccc1NC(=O)Nc1ccc(F)cc1F | nt | i | i | i | i
O=C(c1ccccc1)c1ccc(Oc2ccc([N+](=O)[O-])cc2[N+](=O)[O-])cc1 | nt | 7.1µM | nt | ? | i
Cc1cc(C(=O)NC(=S)Nc2ccccc2N2CCOCC2)ccc1[N+](=O)[O-] | 35µM | ? | ? | ? | i
Cc1ccc(NCC(=O)c2ccccc2)cc1Cl | i | i | i | i | i
S=C(NCCN1CCOCC1)N1CCN(c2cccc(Cl)c2)CC1 | 35µM | 8.9µM | 28µM | i | i
Cc1ccc(C)c(OCCC(=O)Nc2ccccc2C(=O)NC2CC2)c1 | nt | i | nt | i | i
Cc1ccc2nc(N/N=C/c3ccco3)cc(C)c2c1 | ? | ? | 45µM | i | i
O=C(NNS(=O)(=O)c1ccc([N+](=O)[O-])cc1)c1ccncc1 | 39.8µM | i | i | i | i
CCOc1ccc(C2=Nc3ccc(Br)cc3C(c3ccc(N4CCOCC4)cc3)=NN2)cc1 | 45µM | i | i | i | i
CCc1noc(C)c1C(=O)Nc1cc(S(=O)(=O)N2CCOCC2)ccc1OC(C)C | 13µM | i | i | i | i
Cc1ccc(OCC(=O)NNC(=O)C2CCC2)cc1C | i | i | i | i | i
SMILES | G9a block | JMJD2A Tudor inh | BAZ2B block | HP1b chromo inh | GLS inhibitor
CC(NC(=O)c1ccc2nc(Cc3ccccc3)oc2c1)c1ccccc1 (configuration not stated) | i | i | i | i | i
O=C(Nc1ccccc1N1CCCCC1)c1ccc(Cl)c([N+](=O)[O-])c1 | 35µM | ? | ? | i | i
Nc1ccc(C(=O)N/N=C\c2cc(N=Nc3cccc4ccccc34)ccc2O)cc1 | i[0.501 µM] | ? | 45µM | ? | i
CCN1CCc2c(C#N)c(NCc3ccccc3)nc(N(CC)CC)c2C1 | 50.1µM | ? | ? | i | i
N#Cc1ccccc1NC(=O)COC(=O)c1ccc2c(c1)OCCO2 | i | i | i | i | i
COc1ccc2oc(C(=O)OCC(=O)Nc3ccccc3OC)c(C)c2c1 | i | i | i | i | i
COc1ccc(C(=O)[C@H]2[C@H]3C(=O)N(c4ccc(C)cc4)C(=O)[C@H]3C3C=CC=NN32)cc1 (some centres not stated) | nt | i | 39.8µM | i | i
NC(=S)N/N=C/c1coc2c(ccc3ccccc32)c1=O | i | i | i | i | i
CCC(C)N(C(=O)COC(=O)CSc1ccc([N+](=O)[O-])cc1)C1CCS(=O)(=O)C1 (configuration not stated) | 39.8µM | i | i | i | i
